High-throughput results deposited in PubChem by Broad Institute.
TRPM1 prom inh: inhibitors of MITF-dependent TRPM1 promoter reporter, primary screen, cell-based, SK-MEL-5, single point, luciferase; hit rate 0.83% among 330,000; inhibition, % at 12.5 µM; AID 488899, 2010; SK-MEL-5 TRPM1 promoter luciferase, 24 h;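 active means mean inhibition across replicates of 60% or more, whatever share of single replicates reaches that level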
PGC1a acetyl inh: inhibitors of PGC1a acetylation signal, primary screen, cell-based, U2OS, AlphaScreen, inhibitor mode; AlphaScreen anti-acetyl-lysine; with virally co-expressed GCN5 acetyltransferase; inhibition, % at 15.6 µM; hit rate 0.17% among 350,000;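 active means every replicate shows inhibition of at least 40%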;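 further: 0% = neutral control wells and 100% = positive control wells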
EBV LMP1 NFkB: EBV LMP1-driven NF-kappaB luciferase reporter inhibitors, primary screen, cell-based, luminescence, single point; AID 504558, 2011; LMP1-induced NF-kappaB luciferase reporter cells; hit rate 0.69% among 350,000; inhibition, % at 12.5 µM; in the data active means inhibition above about 41%;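 further: 0% = neutral control wells and 100% = reference inhibitor control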
LGR2 inh: inhibitors of bursicon-induced LGR2 CRE-luciferase signal, primary screen, cell-based, HEK293, CRE-luciferase reporter, bursicon stimulation | Drosophila bursicon receptor LGR2 (rickets) | bursicon-stimulated, 4 h | inhibition, % at 9.99 µM | hit rate 0.35% among 380,000;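 active means drop in luminescence signal, shown as inhibition above about 50% in the replicate tests, limit read from the data, passing the limit was not always enough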;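 further: agonist challenge used bursicon conditioned medium at about half maximal strength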
PAX8 inh HTS: inhibitors of PAX8-driven TPO luciferase reporter, primary screen, RMG-I cells, single concentration; SteadyGlo, 24 h; inhibition, % at 12.6 µM; hit rate 1.2% among 360,000; AID 652154, 2013;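 active means mean replicate inhibition at least 60% with every replicate also reaching 60%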;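 further: luciferase light reporting Pax8 driven TPO promoter activity; plate controls were median of neutral control wells for no effect and mitoxantrone controls for full effect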
EWS-Fli block: EWS/Fli-driven NR0B1 reporter inhibitors, primary screen, A673 cells, NR0B1 luciferase, luminescence, MLPCN library | AID 651661, 2012 | hit rate 0.67% among 350,000 | viability-normalised | inhibition, % at 12.6 µM;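 active means mean inhibition of at least 50% after viability correction, with every replicate also passing that limit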;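 further: firefly luciferase signal divided by Alamar Blue viability fluorescence both relative to DMSO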
An asterisk follows results filed as active; ? = inconclusive; . = not tested or not shown; ! = a repeat was not active. Compounds with a hit are over-represented: about 2.2% of the library has one in this group of screens.

SMILES | TRPM1 prom inh | PGC1a acetyl inh | EBV LMP1 NFkB | LGR2 inh | PAX8 inh HTS | EWS-Fli block
CS(=O)(=O)c1ccc(-c2cn3cc(C(=O)O)ccc3n2)cc1 | 38.6 | 6.3 | 10.6 | 76.9* | 7.0 | 1.2
C[C@H](CO)N1C[C@H](C)[C@H](CN(C)Cc2ccc(Cl)c(Cl)c2)OCc2cnnn2CCCC1=O | . | 10.6 | . | 5.8 | . | 10.8
CN(C)C(=O)c1ccc(-c2ccc([C@H]3[C@@H](CO)N4CCCCN(C(=O)C5CCC5)C[C@H]34)cc2)cc1 | . | 3.7 | . | . | 4.4 | 4.3
O=C(Nc1ccccc1F)c1ccc([N+](=O)[O-])s1 | 33.0 | . | -19.3 | -37.1 | 9.8 | 11.5
Oc1ccc2ccccc2c1CN1CC2CCC(CC2)C1 | -1.1 | 4.0 | -7.8 | . | 83.8* | 11.6
COc1ccccc1C#Cc1ccc([C@H]2[C@@H](CO)N(C(=O)C3CCCC3)[C@H]2C#N)cc1 | . | . | . | 7.8 | . | 2.2
O=C(Cc1ccncc1)NCC[C@H]1CC[C@H](NC(=O)Nc2ccc(F)cc2)[C@H](CO)O1 | . | 3.3 | . | 10.5 | 3.1 | 1.7
CCCCCCn1c(=O)n2n(c1=O)C[C@]1(OC(=O)NCC3CCCCC3)CN(S(=O)(=O)c3ccc(C)cc3)C[C@]1(O)C2 | . | 20.8 | -8.5 | 5.2 | 5.4 | -89.1
Cc1nc2cc(-c3ccccc3)sc2c(=O)n1N | 89.5* | 9.8 | 73.8* | 98.3* | 75.5* | 75.7*
Cc1cccc(N2CCN(C(=S)c3ccc4c(c3)OCO4)CC2)c1 | 0.5 | 6.5 | 11.0 | -5.2 | -10.0 | 42.1
COc1cc(C(=O)N2CCN(c3cccc(C)c3C)CC2)cc(OC)c1OC | 21.8 | -9.6 | 11.1 | 6.0 | 52.4 | 61.3*
CCCNC(=O)NC[C@@H]1[C@@H](c2ccc(C3=CCCC3)cc2)[C@@H](CO)N1C(C)=O | . | -16.2 | . | 14.0 | 0.4 | -4.9
Cc1cccc(N2CCN(C(=O)c3cc(S(=O)(=O)N4CCOCC4)cn3C)CC2)c1C | 0.5 | -12.5 | -2.5 | 3.4 | 3.8 | 12.6
COCCCNC(=S)Nc1cc(C)c(C)cc1C | 13.1 | 75.0* | -1.0 | . | -6.3 | -1.7
C[C@H](CO)N1C[C@H](C)[C@H](CN(C)S(=O)(=O)c2ccc(Cl)cc2)OCc2ccccc2-c2c(n(C)c3ccccc23)C1=O | . | -16.4 | 1.9 | 38.3 | 87.8*! | 9.4
O=S(=O)(C/C(=C/CO)S(=O)(=O)c1ccccc1)c1ccccc1 | 77.6* | -112.2 | 92.7* | . | . | .
COc1ccc(/C=N/NC(=O)c2ccc(NC(=O)c3cccc([N+](=O)[O-])c3)cc2)c(OC)c1 | -1.3 | 96.6* | 6.0 | . | 28.5 | -3.9
COc1cccc(S(=O)(=O)N2CC[C@@H]3[C@H](CO)Nc4ccc(C5=CCCCC5)cc4[C@@H]32)c1 | . | 7.2 | . | 0.1 | 91.1* | -0.9
Cc1oc2c(c(=O)c1C)C(=O)CC(c1ccccc1)C2 (centres undefined) | 0.7 | 3.9 | 1.7 | . | . | .
COc1cccc(CNC(=O)C[C@@H]2CC[C@@H](NC(=O)C3CC3)[C@H](CO)O2)c1 | . | 6.1 | . | 2.1 | -1.9 | 5.1
CNS(=O)(=O)c1cccc(C(=O)OCC(=O)N2CCN(C(=O)c3ccco3)CC2)c1 | 6.4 | . | -1.8 | -5.7 | 35.1 | -0.2
CNC[C@H]1OCCCC[C@@H](C)Oc2ccc(NC(=O)Nc3ccccc3)cc2C(=O)N([C@@H](C)CO)C[C@@H]1C | . | 0.2 | . | -16.3 | -22.2 | -2.1
COC(=O)[C@@]1(C)[C@H]2C(=O)N(Cc3ccccc3)C(=O)[C@H]2[C@H]2CN=C(SCc3ccc(Cl)cc3)N21 | 0.8 | 1.3 | 69.9* | -2.2 | 9.0 | 10.6
COc1ccc(S(=O)(=O)N(C)C[C@@H]2OCCCC[C@@H](C)Oc3ccc(NC(=O)Nc4ccccc4)cc3C(=O)N([C@@H](C)CO)C[C@@H]2C)cc1 | . | 14.0 | . | 8.6 | -24.9 | 16.7
O=c1oc(-c2ccccc2)cc2ccccc12 | . | -12.2 | . | 4.6 | . | -109.8
SMILES | TRPM1 prom inh | PGC1a acetyl inh | EBV LMP1 NFkB | LGR2 inh | PAX8 inh HTS | EWS-Fli block
Cc1cc(Sc2nnc(/N=C/N(C)C)s2)c2ccccc2n1 | 35.3 | 6.2 | 69.8* | 55.0* | 85.4* | 4.9
COc1ccccc1S(=O)(=O)N1CC[C@@H]2[C@H]1c1cc(-c3ccc(F)cc3)ccc1N(C)[C@H]2CO | . | 5.5 | . | 7.2 | 10.8 | 6.1
COCc1cc(C)nc2sc(C(=O)NN)c(-n3cccc3)c12 | 4.5 | 5.2 | -8.3 | -9.9 | 61.3* | 3.1
O=C(/C=C/c1ccc2ccccc2n1)N1CCN(S(=O)(=O)c2ccc(F)cc2)CC1 | 51.6 | . | 22.7 | 17.0 | 67.7* | 25.2
CCN(CC)c1ccc2nc3ccc(N)cc3[n+](-c3ccccc3)c2c1 | 93.4* | -28.7 | 53.0* | 58.6* | . | 28.2
C/C(=N\NC(=O)C1COc2ccccc2O1)c1cc2ccccc2o1 (centres undefined) | -15.1 | -10.9 | 40.5* | -2.9 | -1.3 | -8.5
CCCC(=O)NC(c1ccco1)c1cc(Cl)c2cccnc2c1O (centres undefined) | 3.9 | 11.8 | 33.6 | . | . | .
OCc1cc(C(O)CNCCCCCCOCCCCc2ccccc2)ccc1O (centres undefined) | 1.7 | 2.1 | 55.2* | 0.9 | 14.3 | 18.2
CC1CCc2nc(N)c(C#N)c(-c3cccnc3)c2C1 (centres undefined) | 4.0 | 36.8 | 58.6* | 26.8 | -61.8 | 3.4
COc1ccc(-c2sc3cc4c(cc3c2C#Cc2cncn2C)OCO4)cc1 | -20.2 | 3.5 | -19.5 | -17.0 | 9.6 | 10.1
C[C@H]1CN([C@@H](C)CO)C(=O)c2cc(NC(=O)Nc3ccc(F)cc3)ccc2O[C@H]1CN(C)S(=O)(=O)c1ccc(F)cc1 | . | -16.6 | . | -4.7 | . | 0.0
CNc1cc(C)nc(-n2nc(C)cc2C)n1 | -14.3 | -11.1 | -1.4 | . | . | .
N=c1n(Cc2ccccc2)c2ccccc2n1CC(O)COc1ccc(Cl)cc1Cl (centres undefined) | 98.3* | ? | -13.4 | 101.3* | 93.4* | 61.5*
COCC#Cc1ccc2c(c1)O[C@@H](CN(C)Cc1ccccn1)[C@@H](C)CN([C@H](C)CO)S2(=O)=O | . | -10.3 | . | -11.7 | -6.3 | 2.2
O=C(/C=C/Nc1ccccc1)c1ccc(Cl)cc1Cl | -64.7 | . | -23.1 | -83.2 | -126.2 | -19.5
